Laboratory results from article PMC5540273 (PLoS ONE, 2017).

What was measured:
Details in all cases: concentration: 1 μM, replicates: in singlicate; n = 1
PRKD3 = test system: PRKD3
PRKG1 = test system: PRKG1
PRKG2 = test system: PRKG2
PRKR = test system: T1, PRKR
T1 construct: gene EIF2AK2

PRKX = test system: PRKX
PRP4 = test system: PRP4
PYK2 = test system: T2, PYK2
T2 construct: gene PTK2B

QSK = test system: QSK
RAF1 = test system: RAF1
RET = test system: RET
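Further: KINOMEscan kinase panel screen.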

Structure (SMILES)	%Inh (PRKD3) [%]	%Inh (PRKG1) [%]	%Inh (PRKG2) [%]	%Inh (PRKR) [%]	%Inh (PRKX) [%]	%Inh (PRP4) [%]	%Inh (PYK2) [%]	%Inh (QSK) [%]	%Inh (RAF1) [%]	%Inh (RET) [%]
CCOc1nccc(-c2c(-c3ccc(F)cc3)ncn2C2CCNCC2)n1 [SB-249175]	19	0	12	16	0	0	16	20	19	32
CCNC(=O)/C=C/c1n[nH]c2cc(Sc3ccccc3C(=O)NC)ccc12	0	14	2	0	3	0	0	0	0	80
CN(c1ccc(NC(=O)N2CCN(CCCN3CCOCC3)CC2)cc1)c1ccnc(Nc2ccc(CS(C)(=O)=O)cc2)n1.Cl [GW830899]	0	0	100	0	63	0	16	0	28	6
COc1ccc(C)c(Nc2ccnc(Nc3ccc(-c4cnc[nH]4)cc3)n2)c1.Cl [GW784041]	0	0	12	0	0	0	5	0	27	0
CC(C)NCC(Cc1ccccc1)NC(=O)c1cc(Br)c(-c2ccnc3[nH]ccc23)s1.Cl.Cl (centres unmarked) [GSK1383281]	81	98.8	98.8	16	96.5	24	17	5	0	66
Cc1ccc(NC(=O)c2cccc(N3CCCCC3)c2)cc1-c1ccc(C(=O)NCC2CC2)cc1 [GSK1917008]	100	31	0	0	26	4	0	8	88	10
COC(=O)Nc1nc2ccc(Oc3ccc(CC(=O)Nc4cc(C(F)(F)F)ccc4F)cc3)cc2[nH]1 [GW680903]	18	0	0	0	2	32	0	0	86	97.7
CN(C)CCOc1ccc(-c2cc(-c3ccc(Cl)c(O)c3)c(-c3ccncc3)[nH]2)cc1.Cl.Cl [SB-684387]	15	11	80	11	17	15	0	3	88	60
COc1cc(Nc2nccc(N3CCC(NS(=O)(=O)c4ccc(NC(C)=O)cc4)CC3)n2)cc(OC)c1OC [GSK1379825]	0	5	0	0	15	18	37	20	60	30
Cc1cccc(Nc2nc(NCCN)ncc2C(N)=O)c1 [GSK1292139]	100	9	0	3	35	41	66	20	3	14
CS(=O)(=O)c1cccc(CNc2nc(Nc3ccc4c(c3)CCC(=O)N4)ncc2C(F)(F)F)c1	4	0	0	0	0	30	26	0	0	90.1
Cc1nn2c(=O)cc(N3CCO[C@H](C)C3)nc2n1Cc1cccc(Cl)c1Cl [GSK2373693]	45	4	0	0	9	14	0	0	9	69
Cl.Cl.NC(CNC(=O)c1cc(Br)c(-c2ccnc3[nH]ccc23)s1)c1ccccc1 (centres unmarked) [GSK1322949]	62	98.5	98.4	6	92.5	87	32	22	0	30
O=C(Nc1n[nH]c2cc(-c3cccs3)ccc12)C1CC1 [SB-731284]	7	8	22	0	0	7	0	44	9	0
COc1cccc(-c2nc(-c3ccccc3)[nH]c2-c2ccncc2)c1 [SB-610250]	11	0	0	0	0	70	0	8	34	25
CC(C)c1nc(-c2cccc(NS(=O)(=O)c3c(F)cccc3F)c2)c(-c2ccnc(Nc3ccc(N4CCOCC4)nc3)n2)s1.Cl [GSK1723980]	100	0	0	29	7	0	25	82	99.4	99.6

Structure (SMILES)	%Inh (PRKD3) [%]	%Inh (PRKG1) [%]	%Inh (PRKG2) [%]	%Inh (PRKR) [%]	%Inh (PRKX) [%]	%Inh (PRP4) [%]	%Inh (PYK2) [%]	%Inh (QSK) [%]	%Inh (RAF1) [%]	%Inh (RET) [%]
COc1cccc(C2=C(Nc3cccc(O)c3)C(=O)NC2=O)c1 [SB-390771]	7	9	81	15	20	41	43	0	20	1
O=C(O)C(F)(F)F.O=c1[nH]ccc2nc(N[C@@H]3CCNC3)nc(Nc3ccc4c(c3)S(=O)(=O)CC4)c12 [GSK2181306]	100	56	93.6	91.1	89	67	99.4	31	0	97.5
Cc1ccc(NC(=O)c2ccnc(N3CCCCC3)c2)cc1-c1ccc(C(=O)NCC2CC2)cc1 [GW775610]	0	73	0	3	5	0	5	0	85	5
CN1CCN(Cc2ccc(NC(=O)Nc3ccc(N(C)c4ccnc(Nc5ccc(CS(C)(=O)=O)cc5)n4)cc3)cc2)CC1.Cl [GW827654]	0	0	0	0	22	33	88	0	0	100
Cl.N#CCc1ccc(Nc2nccc(Nc3ccc(Oc4ccccc4)cc3)n2)cc1 [GW639905]	53	0	0	0	10	16	8	1	6	38
Cn1cc(-c2ccc3c(c2)CCN3C(=O)Cc2cc(F)cc(C(F)(F)F)c2)c2c(N)ncnc21 [GSK2635225]	18	0	16	15	6	16	0	10	11	35
Cc1ccccc1CC(=O)N1CCc2cc(-c3cn(C)c4ncnc(N)c34)ccc21 [GSK2603346]	0	0	0	0	0	0	0	4	0	36
Fc1cc(Cl)ccc1Nc1ccnc2cc(-c3ccc(CN4CCSCC4)o3)ccc12 [GW560106]	0	27	66	3	1	29	0	63	12	98.3
c1ccc(Oc2ccc(Nc3ccnc4cc(-c5ccc(CN6CCCCC6)o5)ccc34)cc2)nc1 [GW567143]	0	6	0	0	7	2	0	27	0	11
CN(C)c1ncnc2nc[nH]c12 [SKF-31736]	0	19	0	0	0	0	0	27	0	0
COc1cc(Nc2ccnc3cc(-c4ccncc4)ccc23)cc(OC)c1OC.Cl [GW494610]	6	8	69	0	0	27	16	84	23	24
NCCC(NC(=O)c1cc(Br)c(-c2ccnc3[nH]ccc23)s1)c1ccccc1.O=C(O)C(F)(F)F.O=C(O)C(F)(F)F (centres unmarked) [GSK1307810]	35	97.5	98.2	17	96.9	76	0	0	9	36
COC(=O)Nc1nc2ccc(Oc3ccc(NC(=O)Nc4cc(C(F)(F)F)ccc4F)cc3)cc2[nH]1.Cl [GW654607]	15	9	10	3	10	0	15	28	91.3	100
O=C(Nc1c(F)cccc1F)c1cc(C(=O)c2ccccc2F)c[nH]1 [GSK1326180]	0	0	0	0	3	0	6	4	6	4
Cc1ccc(Nc2ccnc(Nc3ccc(C)c(F)c3)n2)cc1O.Cl [GW582868]	0	0	0	0	0	27	1	0	12	67
Cc1cccc(Nc2nc(N[C@H]3CCCC[C@H]3N)ncc2C(N)=O)c1.Cl [GSK986310]	58	20	0	30	25	1	71	18	3	76
